Assay outcomes from PubChem.
Hits are enriched below; roughly 1.8% of the tested compounds scored in any of these assays.
TrxR1 substrate = qHTS Assay for Substrates of Mammalian Selenoprotein Thioredoxin Reductase 1 (TrxR1): qHTS; 390,000 compounds, 0.01% hits; Potency, µM (doses to about 114 µM); purified TrxR1 substrate turnover, NADPH consumption readout; Thioredoxin reductase 1, cytoplasmic (Rattus norvegicus), O89049; note: nearly all actives have a fitted effect of over 50% in size
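Rat TrxR1, dispensed at 90 nM, was prereduced with 400 uM NADPH (final) for 5 min at ~22 deg C, then incubated with compound 15 min before 400 uM selenite. A first-read NADPH fluorescence drop versus no-compound background flagged substrates.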
Vif-A3F inh = qHTS for Inhibitors of Vif-A3F Interactions: qHTS. Potency, µM (top dose mostly 46.1 µM). 390,000 compounds, 0.2% hits. AID 602313, 2012. HeLa A3F-eYFP + Vif (tagged APOBEC3F with the HIV-1 protein that degrades it), YFP fluorescence increase; note: nearly all actives have a fitted effect of over 65% in size
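HeLa cells stably expressing Vif plus C-terminally eYFP-tagged A3F were seeded, incubated overnight at 37 deg C, dosed with compound, incubated overnight again at 37 deg C. Yellow fluorescence (Ex 488/Em 500-530) reported blocked Vif-mediated A3F-eYFP degradation.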
rTrxR1 inhibitor = qHTS Assay for Inhibitors of Mammalian Selenoprotein Thioredoxin Reductase 1 (TrxR1): qHTS. Thioredoxin reductase 1, cytoplasmic (Rattus norvegicus), O89049. recombinant rTrxR1, NADPH fluorescence consumption, selenite substrate. Potency, µM (series often up to 114 µM), actives largely listed as inhibitors. 390,000 compounds, 1% hits. AID 588453, 2011; note: nearly all actives have a fitted effect of over 65% in size
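Rat TrxR1 (90 nM in the dispensed reagent) was pre-reduced with 400 uM NADPH for 5 min at room temperature, then incubated with compound for 15 min. After 400 uM selenite was added, NADPH fluorescence (Ex 340/Em 450 nm) was followed for 8 min.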
Vif-APOBEC3G blk = qHTS for Inhibitors of Vif-A3G Interactions: qHTS. AID 602310, 2012. 410,000 compounds, 0.076% hits. Potency, µM (top dose mostly 46.1 µM), most hits filed as inhibitors. HeLa A3G-eYFP + Vif (tagged APOBEC3G with the HIV-1 protein that degrades it), YFP fluorescence, overnight; note: nearly all actives have a fitted effect of over 60% in size
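Read-out is eYFP fluorescence (Ex 488/Em 500-530) from Vif-expressing HeLa A3G-eYFP cells; more signal means A3G escaped Vif-mediated degradation. Cells plated overnight, compound pinned in, incubated overnight at 37 deg C.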
VDR inh = Inhibitors of the vitamin D receptor (VDR): qHTS; AID 504847, 2011; Potency, µM, most hits filed as inhibitors; 400,000 compounds, 0.93% hits; VDR-SRC2-3 peptide fluorescence polarization, 2 h; Vitamin D3 receptor (Homo sapiens), P11473
Target sequence (P11473 whole entry, looked up): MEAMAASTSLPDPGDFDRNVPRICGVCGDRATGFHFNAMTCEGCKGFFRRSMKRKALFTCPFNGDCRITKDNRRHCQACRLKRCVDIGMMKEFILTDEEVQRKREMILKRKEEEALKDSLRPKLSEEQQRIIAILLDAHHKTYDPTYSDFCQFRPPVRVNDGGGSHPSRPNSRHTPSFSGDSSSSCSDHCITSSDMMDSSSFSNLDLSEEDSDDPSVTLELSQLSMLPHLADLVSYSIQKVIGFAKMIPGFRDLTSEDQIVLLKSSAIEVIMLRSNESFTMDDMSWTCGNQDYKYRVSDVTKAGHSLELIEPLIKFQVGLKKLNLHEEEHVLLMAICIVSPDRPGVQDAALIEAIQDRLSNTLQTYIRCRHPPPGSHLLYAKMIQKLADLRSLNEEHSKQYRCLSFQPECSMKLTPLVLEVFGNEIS
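Inhibition of the VDR/SRC2-3 peptide interaction is quantified by fluorescence polarization. Compounds (23 nl, pintool) incubate with the reagents for 2 hours at ambient room temperature.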
Of the large screens only hits and unclear results are named; the others gave an inactive call. Calls come from the whole dose curve; as a rule, active = well fitted curve in the direction sought with a large enough effect; inconclusive = small, poorly fitted or top-dose-only effect, or another doubt; inactive = no such curve, though single readings can be large; an effect the other way counts as inactive or inconclusive.

Cn1c(=O)c([N+](=O)[O-])c(-n2cnc3ccccc32)c2ccccc21	rTrxR1 inhibitor inconclusive, Vif-APOBEC3G blk inconclusive, VDR inh 20µM
Cc1ccc(-c2c(C#N)c(N)nc3c2CCCC3)o1	Vif-A3F inh inconclusive, rTrxR1 inhibitor 31.6µM
COc1ccccc1CNC(=O)CSc1nc(=O)[nH]c2c1CCCC2	none
O=C(Nc1ccc(F)c(F)c1)c1cnn2c1NC(=C1CC1)C=C2C(F)F	none (no result: Vif-A3F inh, Vif-APOBEC3G blk, VDR inh)
O=C(Nc1ccc(N2CCOCC2)cc1)c1cccc2ccccc12	Vif-APOBEC3G blk 10µM
CCCCCCCCCCCNC(=O)c1ccoc1C	rTrxR1 inhibitor 20µM, VDR inh 79µM
C(=Nc1ccc(/C=C/c2ccnc3ccccc23)cc1)c1ccc2c(c1)OCO2	none (no result: Vif-A3F inh, VDR inh)
O=[N+]([O-])c1cc([N+](=O)[O-])c2nonc2c1Nc1ccc(O)cc1	rTrxR1 inhibitor 28µM, VDR inh inconclusive
O=S(=O)(c1ccccc1)N1CCN(S(=O)(=O)c2ccccc2)C1	none
CC1CN(c2c(F)c(N)c3c(=O)c(C(=O)O)cn(C4CC4)c3c2F)CC(C)N1 (centres undefined)	none (no result: TrxR1 substrate, Vif-A3F inh, rTrxR1 inhibitor, Vif-APOBEC3G blk)
Cc1ccc(C)c(S(=O)(=O)n2nc(C)c(S(=O)(=O)N3CCCCCC3)c2C)c1	none
S=C1Cc2ccccc2N1	TrxR1 substrate inconclusive, Vif-A3F inh inconclusive, Vif-APOBEC3G blk inconclusive, VDR inh 2.24µM
CN(C)S(=O)(=O)c1ccc2nnn(O)c2c1	VDR inh 79.4µM
CN(C)c1ccc(/C=C/c2ccnc3ccccc23)c(F)c1	Vif-APOBEC3G blk inconclusive (no result: Vif-A3F inh, VDR inh)
COC(=O)C1C=CC(OC2OC(COC(C)=O)C(OC(C)=O)C(OC(C)=O)C2OC(C)=O)n2c(=O)n(-c3ccccc3)c(=O)n21 (centres undefined)	rTrxR1 inhibitor 11µM, VDR inh inconclusive
CN1CCc2c(sc3c2C(=O)NC(c2ccco2)N3)C1 (centres undefined)	none
O=C(C[n+]1cccc2cc(Cl)ccc21)c1ccc2ccccc2c1	Vif-APOBEC3G blk inconclusive (no result: Vif-A3F inh, VDR inh)
COc1ccc(/C=C/C=C2\NC(=S)NC2=O)cc1	Vif-A3F inh 12.6µM, Vif-APOBEC3G blk inconclusive
O=C(CCN1CCN(c2ccccc2)CC1)Nc1ccc(Cl)cc1	none
CC(=C/C(=O)O)/C=C/c1ccco1	rTrxR1 inhibitor 28.2µM, Vif-APOBEC3G blk inconclusive
O=C(OCC(=O)N1N=C(c2ccc(Cl)cc2)CC1c1ccco1)c1cccnc1 (centres undefined)	Vif-A3F inh inconclusive, rTrxR1 inhibitor 7.08µM, VDR inh 39.8µM
CCOC(=O)C1=C(C)N(c2ccc(OC)cc2)C(=O)/C1=C\c1ccc(O)c(OCC)c1	rTrxR1 inhibitor 39.8µM, VDR inh inconclusive
CCOc1ccc(-c2nnc(-c3ccncc3)o2)cc1	VDR inh 70.8µM (no result: Vif-A3F inh)
C=CCOc1cccc(/C=C2\C(=O)N(Cc3ccc(C)cc3)C(C)=C2C(=O)OC)c1	Vif-A3F inh inconclusive, VDR inh inconclusive
Cc1cc2nn(-c3ccc(F)cc3)nc2cc1NC(=O)c1ccc(OC(C)C)cc1	rTrxR1 inhibitor 89µM
CCOC(=O)c1c(C)[nH]c(C2=NNC(=NC3CC3)SC2)c1C	VDR inh 8.91µM
O=C(NC(=S)Nc1ccc(N2CCOCC2)cc1)c1cccc(Cl)c1Cl	rTrxR1 inhibitor inconclusive
CCOC(=O)C1CCCN(C(=O)c2ccc3c(c2)sc2nc(-c4cccc(OC)c4)cn23)C1 (centres undefined)	none
